For one test, the system named is Staphylococcus aureus. Particulars: Concentration 32 ug.mL-1; ASSAY_TEST Inhibition of Bacterial Growth; detection method Absorption (OD600); MEDIA CAMHB; plate type 384well; NBS; CORNING #3640; time 18 hr.
Another test deals with Escherichia coli. Particulars: Concentration 32 ug.mL-1; ASSAY_TEST Inhibition of Bacterial Growth; detection method Absorption (OD600); MEDIA CAMHB; plate type 384well; NBS; CORNING #3640; time 18 hr.

This note sets out measurements from ChEMBL document CHEMBL4513158, “CO-ADD screening of RKDF (India) compounds”.

What is called Inhibition is the relative decrease from the control value, in per cent. Lower therefore signals a weak effect.

Potency and affinity values are given separately.

On to `CN(C)C(=N)NC(=N)N.Cl` [METFORMIN HYDROCHLORIDE], for which the Inhibition in the test with Staphylococcus aureus is given as 23.29%.
With `C=C[C@H]1[C@H](O[C@@H]2O[C@H](CO)[C@@H](O)[C@H](O)[C@H]2O)OC=C2C(=O)OCC[C@]21O` [SWERTIAMARIN], the Inhibition in the test with Staphylococcus aureus stood at 25.69%; in the test with Escherichia coli it was 13.89%.
